In PubChem BioAssay (NCI):
Compounds without any hit were thinned out: in the full panel of roughly 79,000, 15% have a hit. A number with no mark means an inactive call. Active and inactive are the calls of the source. No stated cut-off is given here; in the data, active means growth inhibition above about 70%; inactive means the rest. Where a SMILES comes first, the peptide text is derived from it. The star is where a group is joined. Cbz = O=C(OCc1ccccc1)*; Bn = c1ccc(C*)cc1

Assays:
[1] = NCI Yeast Anticancer Drug Screen. Data for the rad50 strain (AID 155);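 further: 0% = growth of vehicle-only cultures of the same strain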; conditions: S. cerevisiae rad50 strain growth inhibition; at 50.0 µM; active compounds read high
Summary of the method: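 Inhibition values express reduced yeast growth in compound-treated cultures relative to vehicle-treated controls.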

[2] = NCI Yeast Anticancer Drug Screen. Data for the mec2-1 strain (AID 157); conditions: S. cerevisiae mec2-1 strain, at 50.0 µM, active compounds read high
Summary of the method: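 Strain: mec2-1 (DNA repair/cell cycle alteration). Compound exposure, then growth measured; inhibition expressed relative to vehicle.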

[3] = NCI Yeast Anticancer Drug Screen. Data for the sgs1 mgt1 strain (AID 161);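 further: 0% = growth of cultures given vehicle only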; conditions: S. cerevisiae sgs1 mgt1 strain, at 50.0 µM, active compounds read high
Summary of the method: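 Genetically altered yeast, compound exposure, growth inhibition relative to vehicle.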

[4] = NCI Yeast Anticancer Drug Screen. Data for the cln2 rad14 strain (AID 165);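 further: 0% = growth equal to vehicle treated cultures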; conditions: S. cerevisiae cln2 rad14 strain, at 50.0 µM, active compounds read high
Summary of the method: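 Compounds are applied to the cln2 rad14 yeast strain, and growth is then compared with that of vehicle-treated cultures to give inhibition.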

[5] = NCI Yeast Anticancer Drug Screen. Data for the bub3 strain (AID 167); conditions: S. cerevisiae bub3 mutant strain, at 50.0 µM, active compounds read high
Summary of the method: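 Steps: expose the mutant yeast strain to compound; grow alongside vehicle-treated cultures; measure growth; express inhibition against the vehicle cultures.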

[6] = NCI Yeast Anticancer Drug Screen. Data for the mlh1 rad18 strain (AID 175); conditions: S. cerevisiae mlh1 rad18 strain growth inhibition; at 50.0 µM; active compounds read high
Summary of the method: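 Read-out is yeast growth inhibition, calculated against vehicle-only controls. The compound was applied to a strain engineered with DNA damage repair alterations.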

Structure (SMILES)	growth inhibition [1]	growth inhibition [2]	growth inhibition [3]	growth inhibition [4]	growth inhibition [5]	growth inhibition [6]
O=C1C(CO)=C[C@@H](O)[C@H]2O[C@@H]12	8.25%	1.5%	12.6%	6.8%	15.9%	17.4%
C/C(=N\N(C)C)c1sc(-n2nc(-c3ccccc3)cc2-c2ccccc2)nc1C	10.7%	-10.2%	17.6%	-8%	11%	8.75%
Cc1cccc(NC(=O)c2cccc(C(=O)Nc3cccc(C)c3C)c2)c1C	-12.4%	0.6%	17.6%	-15.9%	5.2%	-21.9%
CC(C)C(NC(=O)C(CSCc1ccccc1)NC(=O)OCc1ccccc1)C(=O)O (stereo unspecified) (Cbz-Cys(Bn)-Val-OH; configuration not given here)	24.1%	-2.4%	13.4%	28.1%	-2.1%	21.1%
Nc1ccc2cc(S(=O)(=O)O)cc(S(=O)(=O)O)c2c1	39.3%	-5.2%	6.6%	-18.9%	-0.15%	31.8%
CC(=O)Nc1ccc(-c2nnc(SCC(=O)Nc3ccc(C)cc3)o2)cc1	-15%	-5.5%	-5.8%	8.4%	-13.7%	-38.3%
Cc1c2ccccc2c(C)n2c1nc1cc3ccccc3cc12	9.8%	11.9%	11.8%	8.55%	4.65%	28.6%
CC(=S)NC(=O)Nc1cccc2ccccc12	19.2%	-8.45%	2.4%	-50.6%	-10.2%	10.8%
O=C(NC/C=C/Br)NC1CCNc2ccccc21 (stereo unspecified)	-14.2%	-27.4%	22.1%	28.6%	20.2%	23%
CC(C)=NNC(=O)c1ccc(Cl)cc1	-19.1%	-25.1%	-18.2%	17.1%	-7.85%	-32.1%
COc1ccc(S(=O)(=O)Nc2cccc(C(F)(F)F)c2)cc1	99% (active)	99.7% (active)	99.5% (active)	98.5% (active)	99.3% (active)	99.5% (active)
COc1ccc(Cl)cc1NC(=O)c1cccc([N+](=O)[O-])c1O	-14.9%	8.95%	1.75%	-8.55%	8.65%	-78.4%
Cn1nnc2c1C(=O)c1ccccc1C2=O	0.6%	-14%	29.4%	-50.3%	-8.5%	-0.7%
O=C(Cn1ccccc1=O)c1ccc(F)cc1	9.65%	-0.15%	0%	-18.6%	1.7%	-8.25%
C/C(Cl)=C/CC1(C)CCCC(C)(C)CC1=O (stereo unspecified)	6.4%	7.4%	1.5%	2.05%	1.85%	-10.3%
C=CCc1cc(OC)c2c(c1)C(O)CC(c1ccccc1)O2 (stereo unspecified)	15.2%	-24.6%	-34.6%	-6.2%	2.9%	1.55%
CCCCCC/C=C/C(N)=O	5.75%	5.6%	-7.8%	12.1%	-20.2%	8.35%
CN(C)c1ccccc1C(=O)N/N=C/c1ccc(F)cc1	-4.7%	-31.3%	-6.55%	-13.8%	-14.9%	-6%
N#C/C(=C/C=C/c1ccco1)C(N)=O	9.9%	1.65%	15.6%	10.6%	-6.25%	13.4%
O=S(=O)(c1ccc(Br)cc1)S(=O)(=O)c1ccc(Br)cc1	-22.6%	0.7%	-23.1%	-13.9%	23.2%	-16.1%
COC(=O)c1cccnc1C#N	2.2%	-0.95%	2.9%	-5.95%	0.55%	0.4%

Structure (SMILES)	growth inhibition [1]	growth inhibition [2]	growth inhibition [3]	growth inhibition [4]	growth inhibition [5]	growth inhibition [6]
Cc1cc(C)c(/C=C\C(=O)c2ccccc2)c(C)c1	9.75%	-7.65%	-4.3%	-37.9%	6.15%	-15.5%
NNC(=O)c1ccc(-c2ccc[nH]2)[nH]1	10.7%	0.7%	-20.9%	-75.5%	-14.4%	5%
CCNC1(C(N)=O)CCN(Cc2ccccc2)CC1	-14.6%	-55.8%	-31.1%	5.1%	-30.4%	-22.7%
CC(C)c1ccc2c(c1)C=C1OC(=O)[C@]3(C)CCC[C@@]2(C)C13 (stereo partly specified)	35.1%	21.9%	54.2%	40%	26.4%	17.1%
CCCCCCCCCCCCCCCOc1cc(OC)ccc1-c1nnc(SC)s1	-15.2%	-15.6%	-24.1%	-3.05%	-11.5%	-5.7%
CC(=O)OC1CC(OC(C)=O)C(OC(C)=O)C(C)O1 (stereo unspecified)	1.15%	17.9%	4.7%	-15.7%	-1.85%	5.45%
CCOC(CN1CCCCC1)OCC	-7.85%	-7.6%	17.1%	8.7%	-1.6%	6.65%
Cn1c(=O)c2[nH]c(Br)nc2n(C)c1=O	-12%	-13.4%	5.4%	-4.25%	13.3%	-12.2%
COc1ccccc1NC(C)=O	8.15%	5.8%	0.15%	6%	11.4%	-30.4%
C[N+](C)(C)c1ncncn1	2.05%	1.5%	-10.8%	-21%	-25.3%	-0.1%
Cc1cc(Cl)ccc1NC(=O)C(=O)Cc1nc2ccc(C(=O)c3ccccc3)cc2[nH]c1=O	5.15%	-4.75%	-4.85%	22.9%	26.4%	7.15%
CC(=O)OCC1OC(n2c(S)c(C#N)c(-c3ccccc3)c(C#N)c2=O)C(OC(C)=O)C(OC(C)=O)C1OC(C)=O (stereo unspecified)	22.1%	8.45%	-17.3%	-7.4%	-21.2%	-37.1%
COc1cccc(/C=N\N=C\c2cccc(OC)c2O)c1O	2.65%	2.7%	-11.4%	-7.05%	26.6%	33.9%
C[CH2][Sn]([CH2]C)([O]C(=O)c1cccc(F)c1)[O][Sn]([CH2]C)([CH2]C)[O]C(=O)c1cccc(F)c1	31.4%	3.3%	5.85%	16.4%	13.6%	0.45%
O=C1/C(=C/c2ccc3c(c2)OCO3)SC2C=Nc3ccccc3N12 (stereo unspecified)	-14%	-20.3%	1.2%	-7.45%	2.5%	-8.65%
CC(CCl)CC#N (stereo unspecified)	-5.6%	-19.1%	7.9%	13.1%	-10%	-1.1%
CCCCCCCCCCCCCCCCCC	-9.7%	-6.9%	-16.2%	6.7%	0.25%	-2.15%
Nc1nc(N)c(-c2ccc(Cl)cc2)c(CCC(=O)Nc2cccc(C(F)(F)F)c2)n1	-25.2%	-3.55%	-30%	-0.25%	-17.1%	-21.1%
NC(=O)C(=CNC(=S)Nc1cccc(C(F)(F)F)c1)C(N)=O	-45%	-44.5%	-14.8%	16.4%	5.5%	-56%
O=C1C(=C(c2ccc([N+](=O)[O-])cc2)N2CCOCC2)C(=O)c2ccccc21	8.9%	0.4%	6.45%	-30.9%	1.75%	10.3%
